In PubChem BioAssay AID463173 (ICCB-Longwood Screening Facility, Harvard Medical School, 2010):
Out of some 52,000 compounds screened, about 4,300 (8.3%) were called active. The full list was thinned out, with actives kept by preference. A number with no mark means an inactive call. Cut-off read from the data, not from the text of the source: active = survival mostly below about 52% (no sharp cut-off); inactive = mostly above about 56%.

system: DeltatarO mutant; assay: growth inhibition of S. aureus wild type versus tarO mutant, primary screen, teichoic acid synthesis inhibitors, RN4220, OD600 (AID 463173); conditions: OD600, 18 h, stronger effect = lower value, screened at 18.75 µg/mL (by protocol)

Going from O=C(Nc1cc(C(F)(F)F)ccc1Cl)c1noc2c1CCCCC2 to O=C(Nc1cccc(C(F)(F)F)c1)C1CCN(S(=O)(=O)c2cccc3nsnc23)CC1, the survival falls from 82% to 81%.

Compared with COc1ccc(NC(=O)c2ccc3c(=O)n4nc(Nc5cc(C)ccc5C)sc4nc3c2)cc1, CCOc1ccc(-n2cc(C(=O)Nc3ccccc3OCC)c3cc(OC)c(OC)cc3c2=O)cc1 is lower in survival: 116% for the first, 61% for the second.

Going from CCCCN(C)c1nc2c(S(=O)(=O)c3ccc(CC)cc3)nnn2c2ccc(Cl)cc12 to CCc1ccc(NC(=O)Cn2ccn(-c3cccc(Cl)c3)c(=O)c2=O)cc1, the survival falls from 76% to 61%.

First: CCc1ccccc1NC(=O)Cc1c(C(=O)O)[nH]c2ccc(Cl)cc12
Second: CNc1nc2c(c(=O)[nH]c(=O)n2C)n1Cc1cccc2ccccc12
The survival of the first is lower: 80% for the first, 85% for the second.

First: CCOc1ccc(CCNC(=O)c2cnc3sc(N(CC)CC)nn3c2=O)cc1OCC
Second: CCOc1ccc(CCNC(=O)CCCc2nnc3n(C)c(=O)c4sccc4n23)cc1OCC
The survival of the first is higher: 122% for the first, 93% for the second.

Going from COc1ccc(CNC(=O)c2ccc(N3CCCC3)c(NC(=O)NCc3ccc(F)cc3)c2)cc1 to O=C(NCc1ccco1)c1ccc2c(c1)N(Cc1ccc(F)cc1)C(=O)c1ccccc1S2=O (stereo not drawn), the survival falls from 93% to 76%.

First: Cc1ccc(-n2ncc3c(NC4CCCCCC4)ncnc32)cc1Cl
Second: Fc1ccc(-n2cc(-c3ccccc3)c3c(NC4CCCCC4)ncnc32)cc1
The survival of the first is lower: 66% for the first, 85% for the second.

Compared with CS(=O)(=O)N(Cc1ccccc1)c1ccc(C(=O)Nc2ccc(Cl)cc2)cc1, Cc1ccc(NC(=O)c2ccc(N(Cc3ccccc3)S(C)(=O)=O)cc2)cc1 is lower in survival: 145% for the first, 64% for the second.

Going from Cc1ccccc1NC(=O)c1ccc(N(Cc2ccccc2)S(C)(=O)=O)cc1 to Cc1ccc(C(=O)Nc2ccc(S(=O)(=O)N(Cc3ccccc3)c3ccccc3)cc2)cc1, the survival falls from 66% to 65%.

Compared with COc1cccc(N2CCN(C(=O)C(CCSC)NS(=O)(=O)c3ccc4c(c3)oc(=O)n4C)CC2)c1 (stereo not drawn), O=C(CN1C(=O)COc2ccc(S(=O)(=O)N3CCCCCC3)cc21)N1CCN(c2ccc(F)cc2)CC1 is lower in survival: 106% for the first, 67% for the second.

First: Cc1ccc(-n2ncc(C(=O)NCCN3CCC(Cc4ccccc4)CC3)c2C2CCN(C(=O)OC(C)(C)C)CC2)cc1
Second: CC(C)(C)OC(=O)N1CCC(c2c(C(=O)NCCN3CCC(Cc4ccccc4)CC3)cnn2-c2ccccc2)CC1
The survival of the first is higher: 98% for the first, 80% for the second.

Going from Cc1ccc(-n2ncc(C(=O)NCc3cccs3)c2C2CCN(C(=O)OC(C)(C)C)CC2)cc1C to CC(C)(C)OC(=O)N1CCC(c2c(C(=O)NCc3cccs3)cnn2-c2ccc(F)cc2F)CC1, the survival falls from 91% to 72%.

Compared with CC(C)(C)OC(=O)N1CCC(c2c(C(=O)NCc3ccccc3)cnn2-c2ccc(F)cc2)CC1, COc1ccc(CNC(=O)c2cnn(-c3ccc(OC)cc3)c2C2CCN(C(=O)OC(C)(C)C)CC2)cc1 is lower in survival: 128% for the first, 74% for the second.

Compared with CC(C)CCNC(=O)CSc1nc2ccccc2nc1Cc1ccccc1, Cc1noc(-c2ccc(NC(C)c3ccccc3)c([N+](=O)[O-])c2)n1 (stereo not drawn) is lower in survival: 82% for the first, 70% for the second.

First: Cc1cc2oc(C(=O)Nc3ccc(S(N)(=O)=O)cc3)cc(=O)c2cc1C
Second: CSc1nnc(NC(=O)c2cc(=O)c3cc(C)c(C)cc3o2)s1
The survival of the first is higher: 70% for the first, 52% for the second.

Compared with Cc1ccc2c(=O)cc(C(=O)Nc3nnc(CC(C)C)s3)oc2c1C, Cc1ccc2oc(C(=O)Nc3nnc(CC(C)C)s3)cc(=O)c2c1 is higher in survival: 61% for the first, 63% for the second.

Going from CCc1nnc(NC(=O)c2cc(=O)c3cc(C)ccc3o2)s1 to CCSc1nnc(NC(=O)c2cc(=O)c3cc(C)ccc3o2)s1, the survival rises from 79% to 86%.

First: CCCC(=O)Nc1nnc(CCC)s1
Second: CCCc1nnc(NC(=O)c2cc(=O)c3ccccc3o2)s1
The survival of the first is higher: 80% for the first, 63% for the second.

Compared with CC(=O)Nc1ccc(NC(=O)c2cc(=O)c3ccccc3o2)cc1, COc1ccccc1C(O)(C(=O)NNc1cccc(Br)n1)c1ccccc1OC is higher in survival: 59% for the first, 73% for the second.

First: CCCSc1nnc(NC(=O)Cc2coc3cc(C)ccc23)s1
Second: CCCC(=O)Nc1nnc(SCc2cc(=O)c3ccc(C)cc3[nH]2)s1
The survival of the first is lower: 85% for the first, 122% for the second.

Going from COc1ccccc1CNS(=O)(=O)c1cnc(N)nc1 to CCOc1ccccc1NC(=O)C1CCN(S(=O)(=O)c2cccs2)CC1, the survival falls from 89% to 58%.

First: C=CS(=O)(=O)c1ccc(Oc2ccc(S(=O)(=O)C=C)cc2)cc1
Second: O=C(Nc1ccc(OC(F)(F)F)cc1)C1CCN(S(=O)(=O)c2ccc3[nH]c(=O)ccc3c2)CC1
The survival of the first is higher: 103% for the first, 92% for the second.

First: COC(=O)CNc1cn[nH]c(=O)n1
Second: COc1ccc(NC(=O)C2CCCN(S(=O)(=O)c3cccs3)C2)cc1 (stereo not drawn)
The survival of the first is lower: 92% for the first, 96% for the second.

First: COCCN(Cc1ccco1)C(=O)c1cc2c(Cl)nc3ccc(C)cc3c2s1
Second: COc1ccc(Cn2ccc3nc(C)c(C(=O)N4CCN(c5ccccc5OC)CC4)cc3c2=O)cc1
The survival of the first is lower: 92% for the first, 102% for the second.

First: CCc1c(C)c2ccc(O)c(CN3CCN(c4cc(Cl)ccc4C)CC3)c2oc1=O
Second: COc1ccccc1C(=O)Nc1cc2c(cc1N1CCOCC1)n(C)c(=O)n2C
The survival of the first is lower: 54% for the first, 136% for the second.

Compared with CC(C)n1c(SCc2ccccc2)nnc1C1CCCN(CC(N)=O)C1 (stereo not drawn), O=C(c1cccs1)N1CCC(Cc2ccccc2)CC1 is lower in survival: 96% for the first, 86% for the second.

Compared with O=C(NC12CCC(O)C(SC1)C2O)c1ccccc1 (stereo not drawn), CCc1cccc(NC(=O)C2CCCN(S(=O)(=O)c3cccs3)C2)c1 (stereo not drawn) is lower in survival: 109% for the first, 80% for the second.

Compared with CCC(Nc1ccc(-c2nc(-c3cccnc3)no2)cc1[N+](=O)[O-])c1ccccc1 (stereo not drawn), CC(Nc1ccc(-c2nc(-c3cccnc3)no2)cc1[N+](=O)[O-])c1ccccc1 (stereo not drawn) is higher in survival: 64% for the first, 79% for the second.

First: CC(C)Nc1ccc(-c2nc(-c3ccncc3)no2)cc1[N+](=O)[O-]
Second: CC(C)Nc1ccc(-c2nc(-c3ccco3)no2)cc1[N+](=O)[O-]
The survival of the first is lower: 79% for the first, 107% for the second.

Compared with CNc1ccc(-c2nc(-c3ccccn3)no2)cc1[N+](=O)[O-], CC(Nc1ccc(-c2nc(-c3ccco3)no2)cc1[N+](=O)[O-])c1ccccc1 (stereo not drawn) is higher in survival: 52% for the first, 100% for the second.

Going from CCC(Nc1ccc(-c2nc(-c3ccco3)no2)cc1[N+](=O)[O-])c1ccccc1 (stereo not drawn) to COc1ccc(NS(=O)(=O)c2cc(-c3onc(C)c3C)ccc2C)c(OC)c1, the survival rises from 53% to 89%.

Compared with CCOc1cc(-c2nnc(SCC(=O)NCc3ccc(C)cc3)nc2-c2ccc(OC)c(OCC)c2)ccc1OC, COc1cc(OC)cc(-c2nc3nc(C)c(CCC(=O)Nc4cc(C)cc(C)c4)c(C)n3n2)c1 is lower in survival: 78% for the first, 69% for the second.

First: CCOc1cc(NC(=S)NCCCN2CCOCC2)c(OCC)cc1NC(=O)C1CC1
Second: Cn1cnc(S(=O)(=O)N2CCC(C(=O)Nc3ccc(OC(F)(F)F)cc3)CC2)c1
The survival of the first is higher: 94% for the first, 92% for the second.

First: O=C(Nc1ccc(OC(F)(F)F)cc1)C1CCCN(S(=O)(=O)c2ccc(Br)s2)C1 (stereo not drawn)
Second: CC(C)c1ccc(NC(=O)C2CCN(S(=O)(=O)c3ccc(Br)s3)CC2)cc1
The survival of the first is higher: 80% for the first, 73% for the second.

Compared with Cc1cc(NC(=O)C2CCN(S(=O)(=O)c3ccc(Br)s3)CC2)ccc1Br, CC(=O)c1ccc(NC(=O)C2CCCN(S(=O)(=O)c3cn(C)cn3)C2)cc1 (stereo not drawn) is higher in survival: 79% for the first, 94% for the second.

Compared with O=C(O)C1CCN(C(=O)c2cccs2)CC1, O=C(NCc1cccc(Br)c1)C1CCN(C(=O)c2sccc2-n2cccc2)CC1 is lower in survival: 88% for the first, 66% for the second.

Compound CCC1SC(C)C/C(=N\O)C1C (stereo not drawn) has a survival of 105%.

In the case of CS(=O)(=O)N(Cc1ccccc1)c1ccc(C(=O)Nc2cccc(Cl)c2)cc1, the survival was 36% (active).
For Cc1cccc(NC(=O)c2ccc(N(Cc3ccccc3)S(C)(=O)=O)cc2)c1, the survival was 48% (active).
With CC(C)(C)OC(=O)N1CCC(c2c(C(=O)NCCN3CCC(Cc4ccccc4)CC3)cnn2-c2ccc(F)cc2)CC1 the survival was 47% (active).
For CC(C)(C)OC(=O)N1CCC(c2c(C(=O)NCc3ccc(F)cc3)cnn2-c2ccc(F)cc2)CC1, the survival was -5% (active).
For CC(C)(C)OC(=O)N1CCC(c2c(C(=O)NCc3cccs3)cnn2-c2cccc(F)c2)CC1, the survival was -5% (active).
CCc1nnc(NC(=O)c2cc(=O)c3cc(C)c(C)cc3o2)s1 was tested, and the survival was 36% (active).
For CCCSc1nnc(NC(=O)c2cc(=O)c3ccccc3o2)s1, the survival was 38% (active).
With CCCc1nnc(NC(=O)c2cc(=O)c3cc(C)c(C)cc3o2)s1 the survival was 35% (active).
For CCCc1nnc(NC(=O)c2cc(=O)c3cc(Cl)ccc3o2)s1, the survival was 43% (active).
For CCSc1nnc(NC(=O)c2cc(=O)c3cc(C)c(C)cc3o2)s1, the survival was 44% (active).
CC(C)Nc1ccc(-c2nc(-c3ccccn3)no2)cc1[N+](=O)[O-] was tested, and the survival was 38% (active).
CCC(Nc1ccc(-c2nc(-c3ccccn3)no2)cc1[N+](=O)[O-])c1ccccc1 (stereo not drawn) was tested, and the survival was 41% (active).
In the case of CC(Nc1ccc(-c2nc(-c3ccccn3)no2)cc1[N+](=O)[O-])c1ccccc1 (stereo not drawn), the survival was 19% (active).
In the case of CC(Nc1ccc(-c2nc(-c3ccncc3)no2)cc1[N+](=O)[O-])c1ccccc1 (stereo not drawn), the survival was 42% (active).
For O=C(Nc1ccccc1)C1CCN(C(=O)c2cccs2)CC1, the survival was 67% (active).
For O=C(Nc1ccc(Cl)cc1)C1CCN(S(=O)(=O)c2ccc(Br)s2)CC1, the survival was 47% (active).
In the case of Cn1cnc(S(=O)(=O)N2CCCC(C(=O)Nc3ccc(OC(F)(F)F)cc3)C2)c1 (stereo not drawn), the survival was 25% (active).
With O=C(Nc1ccc(OC(F)(F)F)cc1)C1CCN(S(=O)(=O)c2cccs2)CC1 the survival was 21% (active).
In the case of Cc1ccc(NC(=O)C2CCN(S(=O)(=O)c3cccs3)CC2)cc1, the survival was 40% (active).
In the case of O=C(Nc1cccc(C(F)(F)F)c1)C1CCN(S(=O)(=O)c2cccs2)CC1, the survival was 39% (active).
